compound: C#CCNC(=O)CCSSCCC(=O)NCCc1ccc(C=O)c(C=O)c1; assay: lysine labeling ratio R10:1 (500 µM / 50 µM probe), SILAC-ABPP in living cells; higher = lower intrinsic lysine reactivity toward the probe, active = 2 or less; details: HeLa; probe concentrations 500 vs 50 µM
In short: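 With forward and reverse label swaps, light and heavy SILAC HeLa cells, alive and in PBS at room temperature, were exposed to either 500 µM or 50 µM of an alkyne-tagged lysine probe bearing a disulfide link. After mixing, lysates were clicked to biotin-azide, cut with trypsin, pulled down on neutravidin, freed with DTT, alkylated and analysed on a TIMS-TOF Pro by LC-MS/MS. The per-lysine value R is the median over forward and reverse replicates of the filtered median high-probe/low-probe MS1 peptide ratio. It is capped at 20.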

Sequence of UniProt P21333 (P21333 whole entry): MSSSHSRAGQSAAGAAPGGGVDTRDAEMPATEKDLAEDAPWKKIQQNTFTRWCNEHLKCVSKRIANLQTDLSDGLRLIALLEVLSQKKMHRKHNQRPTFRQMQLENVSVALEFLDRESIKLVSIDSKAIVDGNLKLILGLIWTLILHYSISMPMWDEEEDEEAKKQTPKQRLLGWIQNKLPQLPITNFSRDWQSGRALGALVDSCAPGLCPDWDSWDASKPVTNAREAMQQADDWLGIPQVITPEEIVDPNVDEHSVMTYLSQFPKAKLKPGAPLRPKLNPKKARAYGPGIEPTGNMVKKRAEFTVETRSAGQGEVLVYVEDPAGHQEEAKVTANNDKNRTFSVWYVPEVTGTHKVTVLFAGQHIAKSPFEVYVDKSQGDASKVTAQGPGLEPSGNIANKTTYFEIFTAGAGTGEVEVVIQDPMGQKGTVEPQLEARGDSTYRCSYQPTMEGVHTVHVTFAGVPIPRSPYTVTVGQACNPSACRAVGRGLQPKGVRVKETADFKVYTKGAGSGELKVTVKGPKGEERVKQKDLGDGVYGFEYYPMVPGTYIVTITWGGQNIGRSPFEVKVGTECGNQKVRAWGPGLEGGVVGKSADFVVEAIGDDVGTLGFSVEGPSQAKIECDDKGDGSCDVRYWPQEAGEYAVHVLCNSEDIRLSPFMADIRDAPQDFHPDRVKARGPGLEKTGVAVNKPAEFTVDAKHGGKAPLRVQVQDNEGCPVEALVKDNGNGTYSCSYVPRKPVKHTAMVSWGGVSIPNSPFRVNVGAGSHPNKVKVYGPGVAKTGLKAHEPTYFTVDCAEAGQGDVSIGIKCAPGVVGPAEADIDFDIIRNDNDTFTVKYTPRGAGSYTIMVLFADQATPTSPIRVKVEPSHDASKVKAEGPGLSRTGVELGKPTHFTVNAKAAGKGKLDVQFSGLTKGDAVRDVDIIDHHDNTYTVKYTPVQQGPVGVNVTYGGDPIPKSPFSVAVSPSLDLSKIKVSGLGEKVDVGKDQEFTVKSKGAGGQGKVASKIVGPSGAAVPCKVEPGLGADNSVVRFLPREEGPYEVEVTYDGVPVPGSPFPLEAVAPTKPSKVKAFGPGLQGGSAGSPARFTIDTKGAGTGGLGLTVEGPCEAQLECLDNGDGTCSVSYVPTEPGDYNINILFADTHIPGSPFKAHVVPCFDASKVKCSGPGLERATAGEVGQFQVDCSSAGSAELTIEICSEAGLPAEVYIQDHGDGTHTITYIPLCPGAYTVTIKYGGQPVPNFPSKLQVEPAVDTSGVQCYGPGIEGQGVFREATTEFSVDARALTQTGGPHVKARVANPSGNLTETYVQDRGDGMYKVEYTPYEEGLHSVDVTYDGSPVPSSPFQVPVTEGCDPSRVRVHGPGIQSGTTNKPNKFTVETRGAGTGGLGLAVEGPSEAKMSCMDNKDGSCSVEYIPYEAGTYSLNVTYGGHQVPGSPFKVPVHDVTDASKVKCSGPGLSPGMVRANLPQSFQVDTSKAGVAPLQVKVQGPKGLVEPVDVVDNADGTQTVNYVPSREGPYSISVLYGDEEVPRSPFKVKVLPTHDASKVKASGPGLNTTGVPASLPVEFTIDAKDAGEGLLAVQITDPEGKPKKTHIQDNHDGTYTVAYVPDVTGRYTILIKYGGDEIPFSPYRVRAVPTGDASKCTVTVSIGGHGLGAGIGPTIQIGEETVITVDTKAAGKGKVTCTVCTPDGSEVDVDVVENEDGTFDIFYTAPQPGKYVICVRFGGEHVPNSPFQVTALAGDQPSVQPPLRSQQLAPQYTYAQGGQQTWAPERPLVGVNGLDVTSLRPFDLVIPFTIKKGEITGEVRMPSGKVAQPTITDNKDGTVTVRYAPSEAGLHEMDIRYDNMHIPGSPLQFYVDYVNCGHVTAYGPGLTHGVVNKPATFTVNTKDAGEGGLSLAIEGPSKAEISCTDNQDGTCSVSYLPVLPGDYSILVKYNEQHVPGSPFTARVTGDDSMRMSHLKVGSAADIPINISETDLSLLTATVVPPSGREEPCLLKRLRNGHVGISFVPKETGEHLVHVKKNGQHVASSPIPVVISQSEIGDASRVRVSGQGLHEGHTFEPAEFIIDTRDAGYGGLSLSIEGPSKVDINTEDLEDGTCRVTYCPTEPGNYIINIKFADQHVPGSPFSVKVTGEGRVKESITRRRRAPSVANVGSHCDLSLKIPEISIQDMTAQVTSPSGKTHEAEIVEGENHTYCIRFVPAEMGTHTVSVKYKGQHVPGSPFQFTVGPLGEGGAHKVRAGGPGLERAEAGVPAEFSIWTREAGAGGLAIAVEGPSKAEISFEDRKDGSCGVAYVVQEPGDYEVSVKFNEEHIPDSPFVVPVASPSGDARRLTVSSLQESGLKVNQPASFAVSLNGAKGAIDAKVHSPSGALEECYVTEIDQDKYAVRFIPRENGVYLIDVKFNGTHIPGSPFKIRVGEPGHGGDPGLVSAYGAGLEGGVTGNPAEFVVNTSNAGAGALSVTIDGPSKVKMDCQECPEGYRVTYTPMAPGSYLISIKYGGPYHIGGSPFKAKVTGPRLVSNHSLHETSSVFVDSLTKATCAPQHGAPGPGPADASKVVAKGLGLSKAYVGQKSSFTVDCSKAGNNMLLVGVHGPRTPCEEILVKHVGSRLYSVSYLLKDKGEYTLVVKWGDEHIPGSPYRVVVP
Sequence of UniProt P34897 (P34897 whole entry): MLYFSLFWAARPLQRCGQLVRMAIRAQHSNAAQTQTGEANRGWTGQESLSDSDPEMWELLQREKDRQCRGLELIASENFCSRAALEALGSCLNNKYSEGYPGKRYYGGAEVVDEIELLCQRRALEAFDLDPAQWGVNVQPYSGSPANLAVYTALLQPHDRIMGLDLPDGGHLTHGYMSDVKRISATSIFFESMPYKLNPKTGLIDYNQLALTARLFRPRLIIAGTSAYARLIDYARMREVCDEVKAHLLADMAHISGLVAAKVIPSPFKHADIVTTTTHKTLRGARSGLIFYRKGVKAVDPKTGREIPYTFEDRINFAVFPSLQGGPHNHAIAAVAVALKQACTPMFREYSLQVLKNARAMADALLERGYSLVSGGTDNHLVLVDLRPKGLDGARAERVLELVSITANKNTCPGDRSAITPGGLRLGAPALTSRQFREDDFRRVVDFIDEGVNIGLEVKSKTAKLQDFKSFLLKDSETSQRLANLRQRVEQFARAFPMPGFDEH
Sequence of UniProt P07237 (P07237 whole entry, looked up): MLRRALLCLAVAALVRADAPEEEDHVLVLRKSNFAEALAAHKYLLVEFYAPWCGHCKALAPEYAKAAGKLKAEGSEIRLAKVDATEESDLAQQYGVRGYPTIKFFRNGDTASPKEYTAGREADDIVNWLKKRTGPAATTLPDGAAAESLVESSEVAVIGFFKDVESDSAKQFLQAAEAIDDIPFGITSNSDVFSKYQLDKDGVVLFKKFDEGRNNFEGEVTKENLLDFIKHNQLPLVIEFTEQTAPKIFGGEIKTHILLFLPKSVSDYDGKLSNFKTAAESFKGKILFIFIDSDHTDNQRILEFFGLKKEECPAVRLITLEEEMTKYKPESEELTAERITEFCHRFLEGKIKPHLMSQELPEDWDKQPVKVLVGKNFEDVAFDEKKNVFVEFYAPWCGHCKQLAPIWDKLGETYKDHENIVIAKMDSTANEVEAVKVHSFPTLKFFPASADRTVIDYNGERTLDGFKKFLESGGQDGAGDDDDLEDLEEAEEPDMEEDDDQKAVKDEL
Sequence of UniProt P02533 (P02533 whole entry): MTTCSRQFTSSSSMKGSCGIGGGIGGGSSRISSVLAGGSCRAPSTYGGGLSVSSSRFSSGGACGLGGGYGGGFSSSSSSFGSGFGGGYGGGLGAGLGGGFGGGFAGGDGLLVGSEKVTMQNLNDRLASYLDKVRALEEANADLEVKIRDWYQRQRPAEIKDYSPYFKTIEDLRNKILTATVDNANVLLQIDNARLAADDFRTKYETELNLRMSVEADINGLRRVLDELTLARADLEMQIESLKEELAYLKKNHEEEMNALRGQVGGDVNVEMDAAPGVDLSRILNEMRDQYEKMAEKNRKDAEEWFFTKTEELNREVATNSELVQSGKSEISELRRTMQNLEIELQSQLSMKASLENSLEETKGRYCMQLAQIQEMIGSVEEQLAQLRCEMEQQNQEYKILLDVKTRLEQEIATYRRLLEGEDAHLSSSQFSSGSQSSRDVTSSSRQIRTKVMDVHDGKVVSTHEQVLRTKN
Sequence of UniProt P61604 (P61604 whole entry): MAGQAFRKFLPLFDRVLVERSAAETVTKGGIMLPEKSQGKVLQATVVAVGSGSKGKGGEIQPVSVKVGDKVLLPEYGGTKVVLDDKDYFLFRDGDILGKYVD
Sequence of UniProt P50454 (P50454 whole entry): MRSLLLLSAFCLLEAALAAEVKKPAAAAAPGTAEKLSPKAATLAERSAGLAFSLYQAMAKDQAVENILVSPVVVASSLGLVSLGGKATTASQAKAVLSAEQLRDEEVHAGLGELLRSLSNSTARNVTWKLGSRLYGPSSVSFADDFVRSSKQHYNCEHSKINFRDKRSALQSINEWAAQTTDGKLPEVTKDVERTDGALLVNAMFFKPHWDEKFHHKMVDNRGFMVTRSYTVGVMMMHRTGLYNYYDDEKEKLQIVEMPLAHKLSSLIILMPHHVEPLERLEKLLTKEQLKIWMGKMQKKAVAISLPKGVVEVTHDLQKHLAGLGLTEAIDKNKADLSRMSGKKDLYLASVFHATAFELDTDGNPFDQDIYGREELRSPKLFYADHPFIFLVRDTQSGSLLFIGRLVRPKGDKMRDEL
Sequence of UniProt Q9NV96 (Q9NV96 whole entry): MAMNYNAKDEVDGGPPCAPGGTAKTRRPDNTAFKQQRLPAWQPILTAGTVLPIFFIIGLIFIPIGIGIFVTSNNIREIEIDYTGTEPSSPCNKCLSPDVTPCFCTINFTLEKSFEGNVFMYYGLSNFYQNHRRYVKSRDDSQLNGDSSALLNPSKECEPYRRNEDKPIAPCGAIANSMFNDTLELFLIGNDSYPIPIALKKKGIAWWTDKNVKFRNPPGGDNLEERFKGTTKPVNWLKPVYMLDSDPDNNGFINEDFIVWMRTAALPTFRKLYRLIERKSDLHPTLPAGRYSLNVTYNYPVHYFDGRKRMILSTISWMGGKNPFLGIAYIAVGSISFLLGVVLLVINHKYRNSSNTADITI

Lysine labeling ratio R10:1, inactive:
TNKS1BP1 (lysine site: K1676) (UniProt Q9C0C2) 2.22, UniProt P62750 (lysine site: K152) 4.64, IGF2R (lysine site: K527) (UniProt P11717) 2.81, FLNA (lysine site: K1294) (UniProt P21333) 2.32, YBX1 (lysine site: K137) (UniProt P67809) 7.5, SERPINH1 (lysine site: K94) (UniProt P50454) 3.29, UniProt P21589 (lysine site: K67) 2.8, UniProt P25705 (lysine site: K261) 2.94, PTPRS (lysine site: K370) (UniProt Q13332) 2.37, ACTN4 (lysine site: K632) (UniProt O43707) 4.35, FLNB (lysine site: K409) (UniProt O75369) 2.05, PTPRF (lysine site: K906) (UniProt P10586) 4.94, FLNA (lysine site: K876) (UniProt P21333) 4.23, UniProt Q15149 (lysine site: K195) 4.55, UniProt P02533 (lysine site: K328) 11.3, UniProt P08240 (lysine site: K220) 2.1, ITGA1 (lysine site: K563) (UniProt P56199) 5.65, UniProt P49720 (lysine site: K77) 2.88, TKT (lysine site: K204) (UniProt P29401) 10.2, RPL3 (lysine site: K373) (UniProt P39023) 2.31, CNP (lysine site: K101) (UniProt P09543) 2.62, RPL4 (lysine site: K239) (UniProt P36578) 2.48, UniProt Q12884 (lysine site: K258) 3.81, SHMT2 (lysine site: K103) (UniProt P34897) 4.3, FRAS1 (lysine site: K380) (UniProt Q86XX4) 2.25, FLNA (lysine site: K2387) (UniProt P21333) 11.9

Lysine labeling ratio R10:1, active:
LRPAP1 (lysine site: K340) (UniProt P30533) 1.47, HSPE1 (lysine site: K86) (UniProt P61604) 1.85, HNRNPL (lysine site: K538) (UniProt P14866) 1.29, UniProt Q7L592 (lysine site: K72) 0.87, CORO1C (lysine site: K329) (UniProt Q9ULV4) 1.19, TMEM30A (lysine site: K279) (UniProt Q9NV96) 1.73, MET (lysine site: K599) (UniProt P08581) 1.67, PDCD6IP (lysine site: K486) (UniProt Q8WUM4) 0.775, LDLR (lysine site: K518) (UniProt P01130) 1.72, P4HB (lysine site: K309) (UniProt P07237) 1.42, SPTBN1 (lysine site: K1459) (UniProt Q01082) 0.588, S100A11 (lysine site: K55) (UniProt P31949) 1.54, EZR (lysine site: K64) (UniProt P15311) 0.907, ANXA1 (lysine site: K166) (UniProt P04083) 1.32
